The list is not random: actives were taken first. Their share in the collection is about 0.3%.
mcGAS inh: mouse cGAS inhibition by luminescence | 160,000 tested, 0.15% active | inhibition, % at 12.5 µM | AID 1259399 | recombinant cGAS, Kinase-Glo ATP depletion luminescence | Q8C6L5;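 note: 0% = negative control wells and 100% = reference inhibitor with no enzyme activity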
Target sequence (Q8C6L5 whole entry, looked up): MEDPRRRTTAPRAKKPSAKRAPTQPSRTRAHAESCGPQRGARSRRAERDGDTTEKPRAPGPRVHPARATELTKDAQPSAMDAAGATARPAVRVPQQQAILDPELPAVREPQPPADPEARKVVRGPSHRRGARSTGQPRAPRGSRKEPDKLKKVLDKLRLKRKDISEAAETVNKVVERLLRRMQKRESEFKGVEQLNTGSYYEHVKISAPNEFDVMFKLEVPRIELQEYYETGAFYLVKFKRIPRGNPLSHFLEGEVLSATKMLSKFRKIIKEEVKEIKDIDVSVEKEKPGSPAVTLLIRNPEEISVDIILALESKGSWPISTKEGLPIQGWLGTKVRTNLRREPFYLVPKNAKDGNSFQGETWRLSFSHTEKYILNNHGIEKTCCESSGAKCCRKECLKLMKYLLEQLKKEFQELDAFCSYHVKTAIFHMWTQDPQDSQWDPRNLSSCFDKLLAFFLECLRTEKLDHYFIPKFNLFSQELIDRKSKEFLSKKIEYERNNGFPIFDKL
NPYLR7 ag: activates Aedes aegypti NPYLR7 receptor | HEK293T NPYLR7/Galpha15, GCaMP6s calcium fluorescence | activation, % at 10 µM | 270,000 tested, 0.15% active; in the data active = activation above about 40%;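 note: 0% = vehicle and 100% = reference agonist at the receptor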
hcGAS lum: blocks human cGAS activity; 290,000 tested, 0.081% active; inhibition, % at 12.5 µM; Q8N884; recombinant h-cGAS, ATP depletion, Kinase-Glo luminescence; AID 1259398;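 note: 0% = vehicle reaction and 100% = reaction without DNA for no activity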
An asterisk follows results filed as active. Cut-off read from the data, not from the text of the source, unless noted: active = inhibition above about 40%; inactive = the rest.

How did O=c1c(O)cc([C@H]2Oc3cc(O)cc(O)c3C[C@H]2O)cc2c([C@H]3Oc4cc(O)cc(O)c4C[C@H]3O)cc(O)c(O)c12 do in these assays?
NPYLR7 ag: -8; hcGAS lum: 27

What do the screens show for `C=CCN1C(=O)C(=Cc2ccncc2)SC1=S`?
NPYLR7 ag: -3; hcGAS lum: -5

What do the screens show for `Nc1c(O)ccc2c1C(=O)c1ccccc1C2=O`?
mcGAS inh: -6; NPYLR7 ag: 2; hcGAS lum: -7

What do the screens show for `COc1ccc2nc3cc(Cl)ccc3c(Nc3cc(CN4CCCC4)c(O)c(CN4CCCC4)c3)c2n1`?
NPYLR7 ag: 3; hcGAS lum: 45*

Results for COc1cc(C=C2COc3ccccc3C2=O)ccc1OCC#N ?
mcGAS inh: 38; NPYLR7 ag: 0; hcGAS lum: -5

What do the screens show for `Fc1cc(F)cc(C2C=C(c3ccco3)Nc3ncnn32)c1` (centres undefined)?
NPYLR7 ag: 78*; hcGAS lum: 8

How did CCCC(O)CNC(c1nc(-c2ccc([N+](=O)[O-])cc2)no1)C(C)C (centres undefined) do in these assays?
mcGAS inh: -6; NPYLR7 ag: 10; hcGAS lum: -5

What do the screens show for `O=C(CCl)Nc1ccc([N+](=O)[O-])cc1Cl`?
mcGAS inh: 60*; NPYLR7 ag: -1; hcGAS lum: -7

What do the screens show for `CCc1nc2n(n1)C(=O)C(C(c1cccc(Cl)c1)N1CCCCC1)S2` (centres undefined)?
mcGAS inh: -7; NPYLR7 ag: -1; hcGAS lum: -8

How did N#Cc1cc(C(=O)c2cc(Cl)cc(Cl)c2O)cn(-c2nccs2)c1=O do in these assays?
NPYLR7 ag: 135*; hcGAS lum: -1

How did C[N+]1=C(CC=Nc2ccccc2)SCC1 do in these assays?
NPYLR7 ag: -1; hcGAS lum: -3

Results for Cc1ccc(CN(Cc2ccc3c(c2)OCO3)C(=O)CN(CC2CCCO2)C(=O)Nc2ccc(F)cc2F)o1 (centres undefined) ?
mcGAS inh: -3; NPYLR7 ag: 12; hcGAS lum: -4

How did COCCN(Cc1ccc(C(C)(C)C)cc1)Cc1cccn1Cc1cccc(C)c1 do in these assays?
mcGAS inh: -3; NPYLR7 ag: 17; hcGAS lum: 1

How did O=C(O)CN1C(=O)C(=C2C(=O)N(CC(=O)O)c3ccccc32)SC1=S do in these assays?
mcGAS inh: -1; NPYLR7 ag: 1; hcGAS lum: -8

What do the screens show for `O=C(c1ccc([N+](=O)[O-])cc1)N1CCCc2ccccc21`?
NPYLR7 ag: 4; hcGAS lum: -6

What do the screens show for `C[n+]1ccc(C=CC(=O)c2ccc3cccc4c3c2CC4)cc1`?
mcGAS inh: 61*; NPYLR7 ag: 2; hcGAS lum: -8

What do the screens show for `O=C(CSc1nc(=O)n(CCCO)c2c1CCC2)Nc1cccc(F)c1`?
mcGAS inh: -5; NPYLR7 ag: -10; hcGAS lum: -6

What do the screens show for `CCN1/C(=C\C(=C2\C(=O)N(C)C(=S)N2C)c2ccccc2)Sc2ccccc21`?
NPYLR7 ag: -2; hcGAS lum: -2

Results for COc1cc(C)c(CN2CCN(Cc3nc4cc(Cl)ccc4c(=O)[nH]3)CC2)cc1OC ?
NPYLR7 ag: 5; hcGAS lum: 0

What do the screens show for `Nc1ccc(-c2nc3cc(N)cc(Cl)c3o2)cc1`?
mcGAS inh: -3; NPYLR7 ag: 118*; hcGAS lum: -3

How did CCOC(=O)COc1cc2c(-c3cc4ccccc4o3)cc(=O)oc2cc1C do in these assays?
mcGAS inh: -6; NPYLR7 ag: 0; hcGAS lum: -3

Results for N#CC1C(=N)SC(=N)C(C#N)C1c1cccc(Cl)c1 (centres undefined) ?
mcGAS inh: 12; NPYLR7 ag: 2; hcGAS lum: -2

Results for FC(F)(F)c1nc2ccccc2[nH]1 ?
mcGAS inh: -2; NPYLR7 ag: -1; hcGAS lum: -4

How did CC(=NNc1ncnc2sc(C)c(C)c12)c1ccccn1 do in these assays?
NPYLR7 ag: 59*; hcGAS lum: 45*

What do the screens show for `O=C(/C=C/c1ccccc1F)N1CCC(Cn2cc(CO)nn2)CC1`?
mcGAS inh: -9; NPYLR7 ag: -2; hcGAS lum: -9

Results for Cc1ccc(OCCNC(=O)N2CCN(S(=O)(=O)c3ccccc3Cl)CC2)c(C)c1 ?
mcGAS inh: -8; NPYLR7 ag: 46*; hcGAS lum: -11

Results for O=C(O)CN1C(=O)/C(=C\c2ccc(OC(=O)c3ccc(Cl)cc3)cc2)SC1=S ?
mcGAS inh: 1; NPYLR7 ag: 20; hcGAS lum: 9

How did CCc1c(C)nc2c(-c3ccccc3)c(C)[nH]n2c1=O do in these assays?
NPYLR7 ag: -2; hcGAS lum: 6

Results for COC(=O)c1ccc(/C=C2/SC(=S)N(C(C(=O)O)C(C)C)C2=O)cc1 (centres undefined) ?
mcGAS inh: -7; NPYLR7 ag: -2; hcGAS lum: -3

Source: PubChem BioAssay (Fisher Drug Discovery Resource Center)
